Screening data deposited in PubChem BioAssay by National Center for Advancing Translational Sciences (NCATS).
Most compounds without a hit are left out; they make up all but 2.3% or so of the library.
Lassa entry inh: blocks Lassa virus binding to or entry into cells | hit rate 1.2% among 300,000 | Lassa virus pseudotype entry inhibition, cell reporter | Potency, µM (highest dose often 37.9 µM), for inactives: at the highest dose activity change, negative = inhibition, actives largely listed as inhibitors; calls by dose curve; tested in HEK293 cells; note: nearly all actives have a fitted effect of over 50% in size
AmpC inh detg: inhibitors of E. coli AmpC beta-lactamase with detergent; P00811; AmpC hydrolysis of nitrocefin, absorbance 480 nm, 0.01% Triton; Potency, µM (titrated, usually from 114 µM), without a hit: at the top dose activity change, negative = inhibition, hits mostly inhibitors; hit rate 0.041% among 370,000; AID 485294;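 note: 0% = no-compound wells and -100% = no-enzyme wells; nearly all actives have a fitted effect of over 25% in size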
Target sequence (P00811 whole entry, looked up): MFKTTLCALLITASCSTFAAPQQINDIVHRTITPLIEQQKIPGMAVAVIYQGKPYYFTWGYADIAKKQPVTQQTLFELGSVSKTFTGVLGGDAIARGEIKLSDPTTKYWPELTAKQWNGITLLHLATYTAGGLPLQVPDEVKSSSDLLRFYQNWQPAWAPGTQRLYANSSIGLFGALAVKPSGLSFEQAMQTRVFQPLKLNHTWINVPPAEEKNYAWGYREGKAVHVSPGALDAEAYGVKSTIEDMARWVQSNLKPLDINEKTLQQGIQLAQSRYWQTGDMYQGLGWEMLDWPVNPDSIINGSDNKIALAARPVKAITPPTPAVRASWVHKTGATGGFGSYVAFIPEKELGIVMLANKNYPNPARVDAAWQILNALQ
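AmpC (5.3 nM in the dispensed reagent) in 20 mM phosphate pH 7.0 with 0.01% (detergent screen) or 0.0001% Triton X-100 was preincubated with compounds for 15 min at room temperature. Nitrocefin was then added from an 800 uM solution, and hydrolysis was followed at 480 nm.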
AmpC inh no detg: AmpC beta-lactamase inhibition without detergent | P00811 | AmpC nitrocefin hydrolysis, absorbance 480 nm, 0.0001% Triton | Potency, µM (highest dose often 57.1 µM), inactives show at the top dose activity change, negative = inhibition, hits mostly inhibitors | hit rate 0.52% among 330,000 | AID 485341;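 note: plate controls were no compound for no effect and no enzyme for full effect; nearly all actives have a fitted effect of over 20% in size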
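20 mM phosphate pH 7.0 + 0.01% (detergent screen) or 0.0001% Triton X-100; 5.3 nM AmpC reagent; cpd preinc 15 min RT; nitrocefin (800 uM stock) to start; A480 q20 s × 4 min; Activity was normalised to no-enzyme and no-compound control wells.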
AMA1-RON2 inh: inhibitors of Plasmodium falciparum AMA1-RON2 interaction | hit rate 0.2% among 360,000 | AlphaScreen AMA1-biotinylated RON2 peptide binding | AID 720542 | Potency, µM (series often up to 58.2 µM), without a hit: at the highest dose activity change, negative = inhibition, hits mostly inhibitors;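 note: 0% = vehicle wells and -100% = peptide control; nearly all actives have a fitted effect of over 45% in size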
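AMA1 (3D7) with his tag at 25 nM final met compounds first, then biotinylated RON2 peptide at 25 nM; detection used donor plus acceptor beads, 10 µg/mL apiece, read by AlphaScreen after 30 min at room temperature.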
Marburg entry inh: Marburg virus entry inhibition | Potency, µM (top dose mostly 37.8 µM), inactives show top-dose activity change, negative = inhibition, actives largely listed as inhibitors | Marburg virus pseudotyped entry inhibition, cell reporter | hit rate 1.8% among 300,000; calls by dose curve; tested in HEK293 cells
* marks the source's active call; other numbers are inactive results; u = inconclusive; x = no result shown; ! = a repeat was not active; [ ] = dose if it differs, or a comment. Unless noted, calls come from the whole dose curve; as a rule, active = well fitted curve in the direction sought with a large enough effect; inconclusive = small, poorly fitted or top-dose-only effect, or another doubt; inactive = no such curve, though single readings can be large; an effect the other way counts as inactive or inconclusive. Unless noted, % is set by controls: 0 for no effect and ±100 for the full control effect; potency is the fitted concentration of half-maximal effect.

SMILES	Lassa entry inh	AmpC inh detg	AmpC inh no detg	AMA1-RON2 inh	Marburg entry inh
CC(=O)OCC1O[C@@H](O[C@@H]2C[C@H]3C(C)(C)[C@H](OC(C)=O)CC[C@]3(C)[C@H]3CC[C@]45C[C@]4(CC[C@H]5[C@@H](C)C[C@@H](O)[C@H](O)C(C)(C)O)[C@@]32C)[C@H](O)[C@@H](O)[C@@H]1O (stereo not given in full)	14.6µM*	u	324.1%	x	u
COCCOCC(O)CN1CCN(c2ccc(C)cc2)CC1 (stereo not given)	-2.0%	4.7%	-0.8%	14.1µM*	2.2%
Cc1ccsc1/C=N/NC(=O)c1cc(-c2ccncc2)nc2ccccc12	u	-4.6%	161.3%	-1.3%[11.6 µM]	0.581µM*
Cc1cc(N2CCN(Cc3nc(-c4ccc(Cl)cc4)oc3C)CC2)cc(C)n1	u	6.0%	75.8%	-10.1%	3.98µM*
COc1ccc(CCNCc2c(OC)ccc3ccccc23)cc1	x	-2.2%	16.8%	-12.9%	x
C/C(=N/OCO/N=C(\C)c1ccc(F)cc1F)c1ccc(F)cc1F	22.4%	u	-17.8%	-12.0%	9.6%
CCc1ccc(C(=O)CN2C(=O)NC(C)(c3ccc(C)cc3)C2=O)cc1 (stereo not given)	-8.9%	u	-18.3%	3.7%	0.0%
COc1ccc(CC2SC(=Nc3ccc(F)cc3)NC2=O)cc1 (stereo not given)	4.47µM*	0.8%	-21.4%	1.4%	-12.7%[46.1 µM]
Cc1oc(-c2cccc(Cl)c2)nc1CN1CCC(C(=O)NCCc2ccc(Cl)cc2)CC1	16.7%[46.1 µM]	u	x	x	2.0%[46.1 µM]
COc1cc2[nH]c(=O)n(CCCC(=O)N3CC=C(c4ccccc4)CC3)c(=O)c2cc1OC	u	u	28.7%	-5.0%	u
Cc1cc(Cl)ccc1OCC(=O)N1CCC(c2nc3ccccc3o2)CC1	10.8%[46.1 µM]	23.2%	x	x	12.7%[46.1 µM]
COc1ccc(CN(C)CC2CCCN(CCc3ccccc3C)C2)cc1O (stereo not given)	u	-14.9%	18.0%	-3.0%	8.91µM*
O=C(Nc1nc2cc3c(cc2s1)OCCO3)c1ccco1	0.794µM*	-6.9%	-19.2%	-5.3%	0.794µM*
Cn1c(=N)n(CC(=O)O)c2ccccc21	1.4%	4.0%	-6.8%	13.8%	-1.9%
CCOC(=S)SCC(=O)Nc1nccs1	-12.5%	-4.7%	-12.2%	-2.3%	u
Cc1nc(N/N=C/c2cccc(F)c2)cc(N2CCOCC2)n1	-20.2%	u	77.4%	-26.3%	7.94µM*
C[C@H]1CCC/C=C/C2C[C@H](O)CC2[C@H](O)/C=C/C(=O)O1 (stereo not given in full)	1.16µM*	-6.7%	-19.3%	11.5%	0.366µM*
CCC(Sc1nnc2c3ccccc3n(CC)c2n1)C(=O)Nc1ccc(NC(C)=O)cc1 (stereo not given)	-17.7%[46.1 µM]	1.8%	x	x	3.55µM*
CCOC(=O)C1=C(C)Nc2ccccc2S1	-0.7%[46.1 µM]	-5.0%	-30.2%	3.5%	20.0%[46.1 µM]
Cc1nnc(NC(=O)CCCCCN2C(=O)C3C4C=CC(C4)C3C2=O)s1 (stereo not given)	x	u	6.31µM*	-4.9%	x
Cc1cc(-c2nn(-c3ccccc3F)cc2CN2CCCC(O)C2)c(C)s1 (stereo not given)	x	-15.0%	35.5%	20.8%	x
CCOc1cc(CNc2ccc(O)cc2)ccc1OCc1ccc(Cl)cc1	-12.0%[46.1 µM]	-1.7%	x	x	u
COc1cc(NC(=O)C2CCN(S(=O)(=O)c3c(C)noc3/C=C/c3c(C)cc(C)cc3C)CC2)cc(OC)c1	u	18.0%	x	x	x
COC(=O)c1ccc(NC(=O)CC2C(=O)N(c3cccc(OC)c3)C(=O)N2Cc2ccco2)cc1 (stereo not given)	-18.0%[46.1 µM]	u	x	x	x
CCOC(=S)SCC(=O)Nc1nc(-c2ccc(Br)cc2)cs1	8.91µM*	u	-39.0%	-9.8%	u
SMILES	Lassa entry inh	AmpC inh detg	AmpC inh no detg	AMA1-RON2 inh	Marburg entry inh
Clc1ccc(C2CC(c3ccccc3)Nc3ncnn32)cc1 (stereo not given)	x	u	1.26µM*	2.3%	x
O=C(CCNS(=O)(=O)c1ccc(Cl)cc1)N1CCC2(O)CCCCC2C1 (stereo not given)	-7.0%	39.8µM*	15.2%	5.2%	14.2%
CNc1ncnc2ccc(-c3c(C)noc3C)cc12	x	-2.2%	-11.7%	x	x
CCOc1ccc(Nc2cc3n(c(=O)n2)CCc2cc(OC)c(OC)cc2-3)cc1	11.2µM*	-0.1%	-6.0%	-4.5%	-25.1%
COc1cc(CNC23CC4CC(CC(C4)C2)C3)ccc1OCc1ccccc1	19.6%[46.1 µM]	-1.0%	12.2%	-4.5%	5.01µM*
COc1ccc(OC)c2c1C(=O)C(Cl)=C(Cl)C2=O	x	-5.4%	-2.8%	-1.6%	x
COc1ccc(N=C2S/C(=C\c3cc(C)n(C)c3C)C(=O)N2C)cc1	4.47µM*	4.2%	83.5%	-18.0%	u
CCOC(=O)[C@H](c1ccccc1)N1CCN(c2ccc(OC)cc2)CC1	x	x	x	x	1.0%
CCN(CC)c1ccc(C=C(c2nnnn2-c2ccccc2)c2nnnn2-c2ccccc2)cc1	2.51µM*	-12.7%	u	-11.6%	u
Cc1cc(NC(=O)c2cccc(COc3ccc(Br)cc3)c2)no1	13µM*	3.0%	-16.9%	4.6%	7.31µM*
Cn1c(=O)n(C)c2cc(N3CCCCC3)c(NC(=O)c3c(F)cccc3F)cc21	u	2.5%	x	x	u
CCN1C(=O)[C@@H]2[C@H]3[C@H](O)[C@H](O)CC(=NOC[C@H]4O[C@H](c5ccccc5)C=C[C@H]4Oc4ccc(OC)cc4)[C@@H]3CC[C@H]2C1=O	x	x	x	x	-28.3%[14.2 µM]
CCCNC(=O)CCn1c(-c2ccc(C)cc2)cc(C(=O)OCC)c1C	-8.1%	1.4%	98.1%	-1.9%	-16.8%
C=CCC1(CC=C)CCCN1C(=O)c1cc(COc2cccc(C(F)(F)F)c2)on1	u	-0.4%	-35.8%	-0.6%	10µM*
C[C@@H](C(=O)NCc1ccccc1)[C@@H]1C[C@@]1(C)[C@@H](NC(=O)OCc1ccccc1)c1ccccc1	7.31µM*	-22.6%	12.8%	-6.0%	-62.3%
CN(Cc1ccco1)C(=O)C1CCN(c2nnc(-n3cccc3)s2)CC1	x	u	47.4%	7.7%	x
COC(=O)C1CCN(c2c([N+](=O)[O-])cc(C(F)(F)F)cc2[N+](=O)[O-])CC1	9.1%	2.8%	0.251µM*	-23.0%	u
O=C(Cn1nc(Cc2cccnc2)c2ccccc2c1=O)Nc1ccc2c(c1)OCO2	x	4.5%	10µM*	8.5%	9.1%
Cc1cc(C(=O)NCCCN2CCOCC2)n(-c2ccccc2)n1	x	u	39.8µM*	13.9%	x
CNC(=S)NNC(=O)Cc1ccccc1	-0.2%	-0.9%	0.282µM*	77.3%	-3.9%
